Assay results published in PubChem BioAssay AID585 (National Center for Advancing Translational Sciences (NCATS), 2007).
About 1,300 (1.8%) of roughly 71,000 compounds were called active. Many of the other results were omitted from the sample, so actives are more common in it than they were. Values without a mark were called inactive. The call rests on the fitted dose curve.

target: Beta-lactamase (Escherichia coli (strain K12)) (UniProt P00811); test: Promiscuous and Specific Inhibitors of AmpC Beta-Lactamase (assay without detergent); details: AmpC nitrocefin hydrolysis, absorbance 480 nm, no detergent; series mostly up to 28.7 µM; activity change, negative = inhibition: at the top concentration; on activity change, negative = inhibition: % of control where 0% means no effect
Experimental: NIH Molecular Libraries Screening Centers Network [MLSCN]
NIH Chemical Genomics Center [NCGC]
PI Name: Shoichet, Brian K.
This aggregation profiling approach exploits the sensitivity of aggregate formation to detergent. Inhibition of b-lactamase is measured in the presence and absence of 0.01% Triton X-100. See Pubchem assay "Promiscuous and Specific Inhibitors of AmpC Beta-Lactamase (assay with detergent)" for related screen. Compounds that inhibit only in the absence of detergent are considered likely promiscuous aggregators.
A screen of 1,030 compounds was performed in Brian Shoichet's lab in 96-well format. AmpC activity was measured by following the absorbance at 480 nm. Nitrocefin is a chromogenic substrate: while nitrocefin is yellow (lmax 390 nm), the product of its hydrolysis is red (lmax 486 nm, 17,000 M-1). AmpC beta lactamase was provided by Brian Shoichet and Brian Feng, UCSF.
NCGC Assay Protocol Summary:
20 mM phosphate buffer, pH 7.0
Triton X-100: No Detergent screen: 0.0001%, Detergent screen: 0.01%.
Buffer in columns 3 and 4 as negative control (no enzyme).
5.3 nM AmpC in columns 1, 2, 5-48. Titration of UCSF compound 9 control (from 10 mM, then 1:2) pin-transferred to column 2. Column 1 is neutral (100% activity).
Six uL of reagents were dispensed to 1536-well Greiner black clear bottom plates. Compounds and controls (23 nL) were transferred via Kalypsys PinTool. The plates were incubated for 15 min at room temperature, and then 2 uL of 800 uM solution of nitrocefin was added to start the reaction. The plates were immediately transferred to and read every 20 seconds for 4 min on ViewLux (Perkin-Elmer) High-throughput CCD imager using 480 nm absorbance protocol. During dispense, reagent bottles were kept submerged into 4 deg C water bath.
Keywords: NIH Roadmap, MLSCN, MLI, MLSMR, qHTS, NCGC, AmpC Beta-Lactamase, Aggregation.
Potency means the concentration at half of the fitted maximal effect.

Sequence of Beta-lactamase (Escherichia coli (strain K12)) (P00811 whole entry, looked up): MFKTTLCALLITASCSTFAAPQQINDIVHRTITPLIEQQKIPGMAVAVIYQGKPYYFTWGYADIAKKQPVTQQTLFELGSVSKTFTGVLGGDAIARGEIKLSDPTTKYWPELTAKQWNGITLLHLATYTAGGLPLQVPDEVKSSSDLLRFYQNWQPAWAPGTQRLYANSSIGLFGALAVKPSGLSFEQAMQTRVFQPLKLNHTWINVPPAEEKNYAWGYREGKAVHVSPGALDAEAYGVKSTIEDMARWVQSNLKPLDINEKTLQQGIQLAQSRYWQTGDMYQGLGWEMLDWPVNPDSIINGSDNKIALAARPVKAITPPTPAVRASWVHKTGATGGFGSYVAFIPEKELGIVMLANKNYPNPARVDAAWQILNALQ

SMILES	activity change, negative = inhibition	Potency
COc1cccc(NC(=O)C2CCCN2C(=O)OCc2ccccc2)c1 (stereo not given)	9.3%	
CCOc1ccccc1C1CC(c2ccccc2)Nc2nc(N)nn21 (stereo not given)		3.98 µM [single pt active] (active)
CC1=C2C(=O)OC(c3ccoc3)C2(C)CCC1 (stereo not given)	-1.9%	
COc1ccc(C2CC(c3ccccc3)Nc3ncnn32)cc1 (stereo not given)		3.98 µM [single pt active] (active)
COC(=O)c1sc(NC(=O)c2ccc(OC)cc2OC)nc1C	16.1%	
COc1ccc(Cl)cc1NC(=O)c1oc(C)nc1C	22.7%	
Cc1cc(C)c(C#N)c(SCc2ccc3c(c2)OCO3)n1	-11.5%	
O=C(NCc1ccco1)c1nc2ncccn2n1	-4.1%	
COc1ccc(C(=O)N/N=C2/C(=O)c3c(C)cc(C)cc3CC2(C)C)cc1	18.6% [at 5.75 µM]	
O=C(NCCc1ccccn1)c1ccc(COc2ccccc2)o1	31.1%	
COc1ccc(Cc2nnc(NC(=O)Cc3cccs3)s2)cc1		12.6 µM (active)
CC(Sc1sc(=S)sc1SC(C)C(=O)O)C(=O)O (stereo not given)	0.8%	
Cc1noc(C)c1S(=O)(=O)N(CC(=O)Nc1ccc2c(c1)OCCO2)c1ccc(C(C)C)cc1	-4.4%	
O=C(Nc1nncs1)c1ccccc1NS(=O)(=O)c1cccs1	-10.1%	
O=C1CC2(CCCCC2)Oc2ccc(OCC(=O)N3CCOCC3)cc21	54.1%	
O=C(CSc1nc2cc3c(cc2c(=O)n1CCC1=CCCCC1)OCO3)NCc1ccco1		12.6 µM (active)
COC(=O)N1CCC[C@@]2(CCN(C(=O)NC(C)C)C2)C1	22.8%	
CCOC(=O)NCc1ccc2c(c1)OCO2	-7.3%	
CS(=O)(=O)N1CCC2(CC1)CN(Cc1cc(C(F)(F)F)cc(C(F)(F)F)c1)C2	63%	
Oc1ccc(O)c2c(O)cccc12		0.631 µM (active)
COc1ccc(CC(=O)Nc2ccc(-c3nnc(-c4ccccc4)o3)cc2)cc1	8.9%	
O=C(CN1C(=O)c2ccccc2S1(=O)=O)N1CCc2ccccc21	-13.7%	
COc1cccc(-c2nn(C)c3sc(C(=O)N4CCN(c5ccccc5)CC4)cc23)c1	68.5%	
CC1(C)C(=O)Nc2ccccc2N1C(=O)COC(=O)Cn1cnc2ccccc2c1=O	14.3%	
COc1ccccc1N1CCN(C(=O)c2cc3c(-c4ccc(Cl)cc4)nn(C)c3s2)CC1	2.6%	

SMILES	activity change, negative = inhibition	Potency
COc1cccc(N2C(=O)C3CCCN3C2c2ccc(F)cc2)c1 (stereo not given)	26.5%	
Cc1ccc(OCC(=O)Nc2ccc(-c3nnc(-c4ccco4)o3)cc2)cc1	12.3%	
CCOC(=O)N1CCN(C(=O)c2cc3c(-c4ccc(Cl)cc4)nn(C)c3s2)CC1		2.51 µM [single pt active] (active)
c1ccc(CCN2CCN=C2Cc2ccccc2)cc1	13.3% [at 5.75 µM]	
CCOC(=O)C1(C(F)(F)F)N=C(N(C)C)OC(N(C)C)=N1	-6.4%	
COc1cccc(Nc2nnc(SCC(=O)N3CC(C)OC(C)C3)s2)c1 (stereo not given)	21%	
CCn1cc(C(=O)NC2CCCCCC2)c(=O)c2cc(S(=O)(=O)N3CCCCC3)ccc21		3.98 µM [single pt active] (active)
CCOC(=O)N1CCN(C(=O)C2CC(c3ccc(F)cc3)=NO2)CC1 (stereo not given)		3.98 µM [single pt active] (active)
COc1cccc(NC(=O)Nc2nnc(N3CCCCC3C)s2)c1 (stereo not given)		2.51 µM [single pt active] (active)
CCCc1nnc(NC(=O)CN2C(=O)c3ccccc3S2(=O)=O)s1	-10.1%	
O=C(COC(=O)c1ccccc1C(=O)c1ccccc1)c1ccco1	4.4%	
CCc1nnc(NC(=O)CSc2nnc(COc3ccc(C#N)cc3)n2-c2ccccc2)s1	49%	
COCCNC(=O)CN1C(=O)CSc2ncccc21	-21.6%	
CCOC(=O)N1CCC(C(N)=O)CC1	-4.6%	
NCC[Se][Se]CCN	1.6% [at 5.75 µM]	
CCOc1ccc(-n2c(SC(C)C(=O)OC)nc3c(c2=O)SCC3)cc1 (stereo not given)	47.2%	
c1ccc2c(c1)OCC(CNc1ncnc3nc[nH]c13)O2 (stereo not given)	8.2%	
Cc1nc(C)c(C(=O)Nc2ccc(C)c(F)c2)o1	-4%	
N#CC1=C(N)Oc2cc(O)ccc2C1C1CCCCC1 (stereo not given)	-9.2%	
O=C(NCc1ccco1)c1cc(-c2cccnc2)nc2ccc(Cl)cc12	110%	
CCOc1ccc(CN(Cc2ccco2)C(c2cccs2)c2nnnn2C(C)(C)C)cc1 (stereo not given)	25.1%	
Cc1ccc(C(=O)OCC(=O)NCc2ccc3c(c2)OCO3)s1	-2.6%	
Fc1cccc(/C=N\N=C/c2cccc(F)c2)c1	11.7%	
CCOC(=O)Cc1csc(NC(=O)CN(C)S(=O)(=O)c2ccc3c(c2)CCC(=O)N3)n1		3.98 µM [single pt active] (active)
COCc1cc(C)nc(SCC(=O)Nc2cccc(C)c2)c1C#N	-7.6%	
